Measurements reported in PubChem BioAssay (NCATS).
Values joined by “and” are separate entries in the source; they are usually repeats but may differ in a detail not shown here. Equal entries are not always repeated. Inconclusive results are not listed. Where a call stands in place of a potency, no number is given. A number with no mark means an inactive call. Active and inactive are the calls of the source. The call rests on the fitted dose curve; in most records, active means well fitted inhibition curve with a large enough effect; inconclusive means small, poorly fitted or top-dose-only effect; inactive means flat fitted curve, though single readings scatter.

What was measured:
CRL-7250 [1] = experiment: Cytotoxic Profiling of Annotated Libraries Using Quantitative High-Throughput Screening (AID 1296008); conditions: Five cell lines viability, CellTiter-Glo ATP luminescence, 48-72 h; max response: active compounds read low
In short: (§1)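 Cytotoxicity was measured as CellTiter-Glo ATP luminescence, read after 10 min at room temperature. Compound treatment of the cells lasted 48 or 72 hr at 37 degrees Celsius in a qHTS format.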

HEK293 = experiment: as above; conditions: Five cell lines viability, CellTiter-Glo ATP luminescence, 48-72 h; max response: active compounds read low
In short: as §1

HaCat [2] = experiment: as above; conditions: Five cell lines viability, CellTiter-Glo ATP luminescence, 48-72 h; max response: active compounds read low
In short: as §1

NIH3T3 = experiment: as above; conditions: Five cell lines viability, CellTiter-Glo ATP luminescence, 48-72 h; max response: active compounds read low
In short: as §1

HACAT [3] = experiment: qHTS assay to identify novel small-molecules to repurpose for Merkel cell carcinoma treatment (AID 1296009); conditions: MCC and control cell lines, CellTiter-Glo viability, 72 h; at 44.8 µM (top of the series) unless noted; further: potency means the concentration at half of the fitted maximal effect
In short: (§2)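 Cell viability, measured as CellTiter-Glo luminescence, was normalized between DMSO and no-cell wells. The cells had been exposed to 8- or 11-point compound dilutions for 72 hr at 37 degree celsius.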

MCC-13 = experiment: as above; conditions: MCC and control cell lines, CellTiter-Glo viability, 72 h; series mostly up to 46 µM
In short: as §2

MCC-26 = experiment: as above; conditions: MCC and control cell lines, CellTiter-Glo viability, 72 h; series mostly up to 46 µM
In short: as §2

MKL-1 = experiment: as above; conditions: MCC and control cell lines, CellTiter-Glo viability, 72 h; series mostly up to 46 µM
In short: as §2

KB-3-1 = experiment: Cytotoxic Profiling of Annotated Libraries Using Quantitative High-Throughput Screening (AID 1296008); conditions: Five cell lines viability, CellTiter-Glo ATP luminescence, 48-72 h; max response: active compounds read low
In short: as §1

CRL-7250 [4] = experiment: qHTS assay to identify novel small-molecules to repurpose for Merkel cell carcinoma treatment (AID 1296009); conditions: MCC and control cell lines, CellTiter-Glo viability, 72 h; at 44.8 µM (top of the series) unless noted; further: potency means the concentration at half of the fitted maximal effect
In short: as §2

PAD = experiment: qHTS profiling for inhibitors of Plasmodium falciparum proliferation (AID 504749); further: potency means the concentration at half of the fitted maximal effect; conditions: P. falciparum in erythrocytes, SYBR Green DNA, 72 h; series mostly up to 28.7 µM
In short: (§3)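 SYBR Green fluorescence of parasite DNA, read after lysis and overnight dark incubation, measured growth over 72 h in erythrocyte culture at 0.3% parasitemia and 2.5% hematocrit. Data normalised to DMSO and 0.29 uM artemisinin, with plate-drift correction.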

PC15 = experiment: as above; conditions: P. falciparum in erythrocytes, SYBR Green DNA, 72 h; series mostly up to 28.7 µM
In short: as §3

PC26 = experiment: as above; conditions: P. falciparum in erythrocytes, SYBR Green DNA, 72 h; series mostly up to 28.7 µM
In short: as §3

PC49 = experiment: as above; conditions: P. falciparum in erythrocytes, SYBR Green DNA, 72 h; series mostly up to 28.7 µM
In short: as §3

SC27B = experiment: as above; conditions: P. falciparum in erythrocytes, SYBR Green DNA, 72 h; series mostly up to 28.7 µM
In short: as §3

TAB109 = experiment: as above; conditions: P. falciparum in erythrocytes, SYBR Green DNA, 72 h; series mostly up to 28.7 µM
In short: as §3

TAB113 = experiment: as above; conditions: P. falciparum in erythrocytes, SYBR Green DNA, 72 h; series mostly up to 28.7 µM
In short: as §3

TAB165 = experiment: as above; conditions: P. falciparum in erythrocytes, SYBR Green DNA, 72 h; series mostly up to 28.7 µM
In short: as §3

W2 = experiment: as above; conditions: P. falciparum in erythrocytes, SYBR Green DNA, 72 h; series mostly up to 28.7 µM
In short: as §3

HEK293T = experiment: qHTS assay to identify novel small-molecules to repurpose for Merkel cell carcinoma treatment (AID 1296009); conditions: MCC and control cell lines, CellTiter-Glo viability, 72 h; at 44.8 µM (top of the series) unless noted; further: potency means the concentration at half of the fitted maximal effect
In short: as §2
Further: nearly all actives have a fitted effect of over 60% in size.

With `c1ccc(N2CCNCC2)cc1` the max response (CRL-7250 [1]) was 4.63%, the max response (HEK293) was -4.08% and the outcome (HaCat [2]) was “inactive”. The outcome (NIH3T3) was “inactive”, the outcome (HACAT [3]) was “inactive” and the outcome (MCC-13) was “inactive”. The Potency (MCC-26) was “inactive” and the Potency (MKL-1) was “inactive”.

For `CN1CC[C@]23c4c5ccc(O)c4O[C@H]2[C@@H](O)C=C[C@H]3[C@H]1C5`, the max response (CRL-7250 [1]) was -11.3%, the outcome (HaCat [2]) was “inactive” and the max response (KB-3-1) was -4.72%. The max response (NIH3T3) was -4.09%, the outcome (HACAT [3]) was “inactive [at 92 µM]” and the outcome (MCC-13) was “inactive”. For the same compound, the Potency (MCC-26) was “inactive”.

`C[C@]12Cc3cn[nH]c3C[C@@H]1CC[C@@H]1[C@@H]2CC[C@@]2(C)[C@H]1CC[C@]2(C)O` showed a max response (CRL-7250 [1]) of 0.607%, a max response (HaCat [2]) of 2.06% and a max response (NIH3T3) of 3.99%. The outcome (MCC-13) was “inactive”, the Potency (MCC-26) was “inactive” and the Potency (MKL-1) was “inactive”.

`C[C@]12CC[C@H]3[C@@H](CCC4=CC(=O)CC[C@@H]43)[C@@H]1CC[C@@H]2OC(=O)CCC1CCCCC1` was tested, and the outcome (CRL-7250 [1]) was “inactive”, the max response (HaCat [2]) was 2.69% and the outcome (NIH3T3) was “inactive”. For the same compound, the outcome (CRL-7250 [4]) was “inactive”, the outcome (MCC-13) was “inactive” and the Potency (MKL-1) was “inactive”.

With `CC(C(=O)c1ccccc1)N(C)C` (configuration not stated) the max response (CRL-7250 [1]) was 3.38%, the max response (HEK293) was -1.39% and the outcome (HaCat [2]) was “inactive”. The max response (NIH3T3) was -10.7%, the outcome (HACAT [3]) was “inactive” and the outcome (MCC-13) was “inactive”. For the same compound, the Potency (MKL-1) was “inactive”.

With `CCC(C)(C)c1ccc(O)cc1` the Potency (PAD) was “inactive”, the Potency (PC15) was “inactive” and the Potency (PC26) was “inactive”. For the same compound, the Potency (PC49) was “inactive”, the Potency (SC27B) was “inactive” and the Potency (TAB109) was “inactive”. For the same compound, the Potency (TAB113) was “inactive”, the Potency (TAB165) was “inactive” and the Potency (W2) was “inactive”. For the same compound, the outcome (HEK293) was “inactive”, the max response (HaCat [2]) was 2.15% and the max response (KB-3-1) was 14.4%. The max response (NIH3T3) was 3.56%, the outcome (HEK293T) was “inactive” and the outcome (MCC-13) was “inactive”. The Potency (MKL-1) was “inactive”.

With `CCN[C@H](C)Cc1cccc(C(F)(F)F)c1` the max response (CRL-7250 [1]) was -0.312%, the outcome (HaCat [2]) was “inactive” and the max response (KB-3-1) was -19.7%. For the same compound, the max response (NIH3T3) was -0.0448%, the outcome (HACAT [3]) was “inactive [at 92 µM]” and the outcome (MCC-13) was “inactive”. For the same compound, the Potency (MCC-26) was “inactive” and the Potency (MKL-1) was “inactive”.

`COC1CC(=C(c2cccs2)c2cccs2)C[N+](C)(C)C1` (configuration not stated) was tested, and the Potency (PC49) was “inactive”, the Potency (TAB109) was 10 µM (active) and the Potency (TAB165) was 14.1 µM (active). For the same compound, the max response (CRL-7250 [1]) was -1.67%, the max response (HaCat [2]) was 2.01% and the max response (KB-3-1) was 0.141%. The max response (NIH3T3) was 0.648%, the outcome (MCC-13) was “inactive” and the Potency (MKL-1) was 21.1 µM (active).

In the case of `O=C1OC(CCN2CCCCC2)OC1(c1ccccc1)c1ccccc1` (configuration not stated), the max response (CRL-7250 [1]) was -20%, the max response (HaCat [2]) was 4.71% and the Potency (MKL-1) was 21.1 µM (active).

With `CCOP(=S)(OCC)Oc1ccc2c(C)c(Cl)c(=O)oc2c1` the Potency (PAD) was “inactive”, the Potency (PC15) was “inactive” and the Potency (PC26) was “inactive”. For the same compound, the Potency (PC49) was “inactive”, the Potency (TAB113) was 7.94 µM (active) and the Potency (W2) was 6.75 µM (active). It also gave a max response (CRL-7250 [1]) of -4.21%, a max response (HaCat [2]) of 0.247% and a max response (KB-3-1) of -7.69%. For the same compound, the max response (NIH3T3) was -7.51%, the outcome (MCC-13) was “inactive” and the Potency (MKL-1) was “inactive”.

`C[C@]12CCC(=O)C=C1CC[C@@H]1[C@@H]2CC[C@]2(C)C(=O)CC[C@@H]12` was tested, and the Potency (PC15) was “inactive”, the Potency (PC26) was “inactive” and the Potency (PC49) was “inactive”. The Potency (SC27B) was “inactive”, the Potency (TAB109) was “inactive” and the Potency (TAB113) was “inactive”. The Potency (TAB165) was “inactive”, the Potency (W2) was “inactive” and the max response (CRL-7250 [1]) was -5.91%. For the same compound, the max response (HaCat [2]) was -13.1%, the max response (KB-3-1) was -6.1% and the max response (NIH3T3) was -1.13%. The outcome (MCC-13) was “inactive” and the Potency (MKL-1) was “inactive”.

In the case of `CC(Cc1ccccc1)N(C)Cc1ccco1` (configuration not stated), the max response (CRL-7250 [1]) was -3.65%, the max response (HEK293) was -5.17% and the outcome (HaCat [2]) was “inactive”. For the same compound, the max response (NIH3T3) was -7.67%, the outcome (HACAT [3]) was “inactive” and the outcome (MCC-13) was “inactive”. For the same compound, the Potency (MCC-26) was “inactive” and the Potency (MKL-1) was “inactive”.

`CC(Cc1ccccc1)NCCn1cnc2c1c(=O)n(C)c(=O)n2C` (configuration not stated) was tested, and the max response (CRL-7250 [1]) was 2.38%, the outcome (HaCat [2]) was “inactive” and the max response (KB-3-1) was 0.853%. The max response (NIH3T3) was -0.181%, the outcome (HACAT [3]) was “inactive [at 92 µM]” and the outcome (MCC-13) was “inactive”. For the same compound, the Potency (MCC-26) was “inactive” and the Potency (MKL-1) was “inactive”.

`CCCCCCC(=O)CCCCCC/C=C/C[C@@H](O)[C@H](O)[C@@](N)(CO)C(=O)O` was tested, and the Potency (PAD) was “inactive”, the Potency (PC15) was “inactive” and the Potency (PC26) was “inactive”. The Potency (PC49) was “inactive”, the Potency (SC27B) was “inactive” and the Potency (TAB109) was “inactive”. For the same compound, the Potency (TAB113) was “inactive”, the Potency (TAB165) was “inactive” and the max response (CRL-7250 [1]) was -1.04%. For the same compound, the max response (HEK293) was -0.716%, the max response (KB-3-1) was 4.21% and -11.8% and the max response (NIH3T3) was 0.482%. The outcome (MCC-13) was “inactive”, the Potency (MCC-26) was “inactive” and the Potency (MKL-1) was “inactive”.

`O=C1CN=C(c2ccccc2)c2cc([N+](=O)[O-])ccc2N1` was tested, and the Potency (PAD) was “inactive”, the Potency (PC15) was “inactive” and the Potency (PC26) was “inactive”. For the same compound, the Potency (PC49) was “inactive”, the Potency (SC27B) was “inactive” and the Potency (TAB109) was “inactive”. The Potency (TAB113) was “inactive”, the Potency (TAB165) was “inactive” and the Potency (W2) was “inactive”. For the same compound, the max response (HEK293) was -13.4%, the outcome (HaCat [2]) was “inactive” and the max response (KB-3-1) was 3.93%. The max response (NIH3T3) was -0.271%, the outcome (HACAT [3]) was “inactive” and the outcome (MCC-13) was “inactive”. For the same compound, the Potency (MCC-26) was “inactive” and the Potency (MKL-1) was “inactive”.

`CCN(CC)CCc1c[nH]c2ccccc12` gave a max response (HEK293) of -22%, a max response (HaCat [2]) of -3.07% and a max response (KB-3-1) of -19.3%. The max response (NIH3T3) was -2.44%, the outcome (MCC-13) was “inactive” and the Potency (MKL-1) was “inactive”.

With `COC(=O)C(Cl)C(=O)OC` the max response (CRL-7250 [1]) was -1.36%, the outcome (HEK293) was “inactive” and the max response (KB-3-1) was -12.1%. For the same compound, the max response (NIH3T3) was -7.3%, the outcome (HEK293T) was “inactive” and the outcome (MCC-13) was “inactive”. The Potency (MKL-1) was “inactive”.
